Results filed as inconclusive are left out. Calls of active or inactive are those of the source. Rule as the data show it, unless noted: active = inhibition above about 30%; inactive = the rest.
Tests used:
[1] = SK-BR-3 cell growth inhibitors, pilot screen, 24 h, human (AID 572;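 active = viability at or below 10% of carrier control in both of two separate runs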;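 also: compound exposure lasted between 18 and 24 h rather than exactly 24 h; 100% = carrier-treated control wells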); details: SK-BR-3 viability, CellTiter-Glo luminescence, at 10 µM, stronger effect = lower value
[2] = HUVEC growth inhibition – cell-based, human, primary screen (AID 575;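 active = viability at or below 30% in both replicate assays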;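 also: 100% = median of untreated cell wells with 0.1% DMSO on each plate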); details: HUVEC proliferation, CellTiter-Glo luminescence, 72 h; at 10 µM; stronger effect = lower value
[3] = growth inhibitors of H69AR lung tumor, primary screen, human, duplicate replicates (AID 580;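 active = viability at or under a set limit in both replicates, limit being median viability minus 3 SD, cut at about 48% in these data, passing the limit was not always enough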;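 also: 100% = mean luminescence of untreated wells and 0% = no signal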); details: H69AR lung tumor cells viability, ATP luminescence, 72 h; at 10 µM; stronger effect = lower value
[4] = reversal of MRP1-mediated doxorubicin resistance, pilot screen, H69AR cells, doxorubicin co-treatment (AID 601;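 active = viability loss from added drug above about 55%, and viability with drug at most 40%, in both replicates, limit read from the data, passing the limit was not always enough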); details: CellTiter-Glo, 72 h, at 10 µM; for differential viability (reversal): stronger effect = higher value
[5] = 384-well plate pilot, post-Golgi transport modulator project, inhibition of yeast transport mutant growth (AID 636; in the data active = inhibition above about 31%); details: absorbance 615 nm, about 18 h, stronger effect = higher value
[6] = growth suppression of yeast trafficking mutant, preliminary HTS, modulators of trafficking downstream of Golgi apparatus project, 1536-format plate, OD 615 nm (AID 637); details: yeast transport mutant growth, absorbance 615 nm, 18 h; stronger effect = higher value
[7] = OD615 S. cerevisiae growth inhibition, permissive medium, pilot counter-assay, permissive growth control for S. cerevisiae lifespan shortening project (AID 705;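 active = growth inhibition above 25% in both replicates, a cutoff set 3 SD above the mean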); details: OD615, 24 h, at 10 µM, stronger effect = higher value
[8] = Restrictive medium S. cerevisiae growth inhibition, OD615, pilot screen of yeast lifespan reduction project, restrictive growth control (AID 706;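 active = growth inhibition above a set limit, 3 SD over mean compound inhibition, in both replicates, cut at about 43% in these data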;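 also: modified DeaD lifespan yeast strain shifted to restrictive glucose medium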); details: OD615, 48 h, at 10 µM, stronger effect = higher value
[9] = viability gain of MRP-1-high H69AR cells under doxorubicin, pilot screen, MRP-1 activator project, CellTiter-Glo, duplicate (AID 807;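 active = viability increase at or above a cutoff of the median across tested compounds plus 3 SD, cut at about 8.5% in these data, passing the limit was not always enough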;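 also: compound pretreatment 18-22 h then 72 h combined with doxorubicin; 0% = doxorubicin alone and 100% = vehicle without doxorubicin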); details: H69AR viability with doxorubicin, CellTiter-Glo luminescence; at 10 µM; stronger effect = higher value
[10] = growth suppression of beta-catenin knockout HCT116, pilot screen, human colon tumor cells (AID 823;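 active = cell viability at or below a set limit in both duplicate runs, the limit being the all-compound median minus 4 SD, cut at about 23% in these data, passing the limit was not always enough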;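 also: 0% = wells killed by 20 µM Hyamine and 100% = untreated DMSO cell wells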); details: CellTiter-Glo, 60 h, at 10 µM, stronger effect = lower value
[11] = growth suppression of PTEN-deleted HCT116, pilot screen, cell-based, HCT116 clonal line, CellTiter-Glo (AID 824;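 active = viability at or below 27.92% in each of two runs, the all-compound median minus 4 SD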;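 also: 0% = 20 µM Hyamine control and 100% = vehicle cell control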); details: 60 h, at 10 µM, stronger effect = lower value
[12] = inhibitors of the yeast RAM network, pilot screen, dse1pr::URA3 reporter, 5-FOA selection (AID 869;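 active = inhibition over a set limit, the all-compound mean plus 3 SD, in both replicate runs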;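 also: 0% = DMSO wells with no growth and 100% = 10 µM 1-NA-PP1 with full growth; RAM network block rescues cells from 5-FOA so hits raise OD615 growth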); details: S. cerevisiae dse1pr::URA3 5-FOA growth, OD615, 2 d; at 10 µM; stronger effect = higher value; strain carries analog-sensitive mutant Cbk1 kinase
[13] = RAM signaling pathway blockade in yeast – S. cerevisiae, Pdr1DBD-CYC8 efflux-inhibited sensitized strain, primary screen (AID 1298;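 active = RAM network inhibition above 8.4% in each of two replicates, 3 SD over the compound average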;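 also: 0% = DMSO untreated cells without growth and 100% = 10 µM 1-NA-PP1 full growth; higher means more yeast growth rescued from 5-FOA killing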); details: S. cerevisiae cbk1-as DSE1-URA3 strain, 5-FOA growth OD615, 2 d; at 50 µM; stronger effect = higher value
[14] = H69AR cells + 2 uM doxorubicin, measured here: viability with 2 uM doxorubicin, stronger effect = lower value
[15] = H69AR cells, compound alone cytotoxicity

| Compound | viability [1] | viability [2] | viability [3] | differential viability (reversal) ([4]; H69AR cells + 2 uM doxorubicin) | viability [4, 14] [%] | viability [4, 15] [%] | inhibition [5] | inhibition [6] | growth inhibition [7] | growth inhibition [8] | viability increase [9] | viability [10] | viability [11] | inhibition [12] | RAM network inhibition [13] |
| --- | --- | --- | --- | --- | --- | --- | --- | --- | --- | --- | --- | --- | --- | --- | --- |
| Cc1cc(=O)oc2cc(OCC#N)ccc12 | 112% (inactive) | 92.1% (inactive) | 99.4% (inactive) | 6.12% (inactive) | 93.3 | 99.4 | -5.07% (inactive) | 1.33% (inactive) | -4.47% (inactive) | -4.6% (inactive) | 1.11% (inactive) | 106% (inactive) | 96.1% (inactive) | 0.155% (inactive) | 3.55% (inactive) |
| Cc1onc(-c2ccccc2)c1C(=O)NCc1cccnc1 | 102% (inactive) | 100% (inactive) | 99.4% (inactive) | 9.66% (inactive) | 89.7 | 99.4 | -3.33% (inactive) | 3.09% (inactive) | -14% (inactive) | -11.6% (inactive) | -1.32% (inactive) | 98.2% (inactive) | 95.8% (inactive) | 2.08% (inactive) | 1.71% (inactive) |
| OC(CNCCc1ccccc1)c1ccccc1 (stereo not given) | 101% (inactive) | 101% (inactive) | 91.2% (inactive) | 9.8% (inactive) | 81.4 | 91.2 | -5.07% (inactive) | 2.36% (inactive) | -6.34% (inactive) | -6.08% (inactive) | -0.36% (inactive) | 95.4% (inactive) | 94.1% (inactive) | 0.865% (inactive) | 0.66% (inactive) |
| CC(=O)NCCc1ccc(S(=O)(=O)NCc2ccc3c(c2)OCO3)cc1 | 91% (inactive) | 91.9% (inactive) | 103% (inactive) | 12% (inactive) | 91.3 | 103 | -8.27% (inactive) | -6.18% (inactive) | -15.2% (inactive) | -5.52% (inactive) | 0.44% (inactive) | 96.1% (inactive) | 97.1% (inactive) | 1.12% (inactive) | 1.84% (inactive) |
| COc1cccc(C2C(C(=O)c3cccs3)=C(O)C(=O)N2CCCn2ccnc2)c1OC (stereo not given) | 130% (inactive) | 102% (inactive) | 109% (inactive) | 20.9% (inactive) | 88.3 | 109 | -7.47% (inactive) | 3.09% (inactive) | -6.37% (inactive) | 1.34% (inactive) | -1.56% (inactive) | 89.1% (inactive) | 89.5% (inactive) | 0.145% (inactive) | 0.92% (inactive) |
| CCN(CC)S(=O)(=O)c1ccc2c(c1)nc(SCn1nnc3ccccc3c1=O)n2CC | 74% (inactive) | 81.1% (inactive) | 83.2% (inactive) | 8.64% (inactive) | 74.6 | 83.2 | -4.93% (inactive) | -2.36% (inactive) | -1.67% (inactive) | -5.42% (inactive) | 2.88% (inactive) | 90.7% (inactive) | 103% (inactive) | 2.54% (inactive) | 7.57% (inactive) |
| CCn1c(C(C#N)/C(=N\S(=O)(=O)c2cccs2)c2ccccc2)nc2ccccc21 (stereo not given) | 112% (inactive) | 96.2% (inactive) | 81.7% (inactive) | -12.6% (inactive) | 94.3 | 81.7 | 0.26% (inactive) | -1.15% (inactive) | -26.8% (inactive) | -15% (inactive) | -3.19% (inactive) | 87.4% (inactive) | 90.2% (inactive) | 1.55% (inactive) | 5.16% (inactive) |
| Cc1oc(-c2cccc(Cl)c2)nc1CN1CCC(C(=O)N2CCN(c3ccccc3F)CC2)CC1 | 73% (inactive) | 4.6% (active) | 32.3% (active) | -24.7% (inactive) | 57 | 32.3 | -1.6% (inactive) | -3.28% (inactive) | 0.125% (inactive) | 1.06% (inactive) | -7.78% (inactive) | 17.2% (active) | 10.2% (active) | 1.05% (inactive) | 6.04% (inactive) |
| CC12CN3CCN(CC(C3)C1(O)CN1CCCCC1)C2 (stereo not given) | 119% (inactive) | 95.5% (inactive) | 92.5% (inactive) | 3.25% (inactive) | 89.2 | 92.5 | -8.13% (inactive) | -0.18% (inactive) | -9.73% (inactive) | -6.28% (inactive) | -1.63% (inactive) | 88.3% (inactive) | 85.1% (inactive) | 1.06% (inactive) | 1.07% (inactive) |
| Cc1nonc1NC(=O)c1ccccc1Br | 101% (inactive) | 95.8% (inactive) | 91.8% (inactive) | 4.93% (inactive) | 86.8 | 91.8 | -3.6% (inactive) | -1.64% (inactive) | -16.1% (inactive) | -8.82% (inactive) | 0.21% (inactive) | 93.7% (inactive) | 101% (inactive) | 2.3% (inactive) | -0.15% (inactive) |
| CC(=O)Nc1nnc(SCC(=O)NCC2CCCO2)s1 (stereo not given) | 70% (inactive) | 105% (inactive) | 96.3% (inactive) | 3.56% (inactive) | 92.7 | 96.3 | 0.27% (inactive) | 7.64% (inactive) | -2.62% (inactive) | 2.21% (inactive) | -1.36% (inactive) | 100% (inactive) | 88.6% (inactive) | 0.925% (inactive) | -0.72% (inactive) |

From PubChem BioAssay
